Laboratory results published in PubChem BioAssay AID1345085 (National Center for Advancing Translational Sciences (NCATS), 2018).
Inconclusive results are not listed. Activity calls are given as the source filed them. The call rests on the fitted dose curve; in most records, active means well fitted cell-killing curve with a large enough effect; inconclusive means small, poorly fitted or top-dose-only effect, or effect the other way; inactive means no such curve, though single readings can be large or run the other way.

Test system: PA-1
Assay: Confirmatory qHTS for gynecologic anti-cancer compounds from libraries of approved drugs and bioactive compounds; further: nearly all actives have a fitted effect of over 55% in size
Conditions: gynecologic cancer cell panel viability, ATPlite luminescence, 48 h; series mostly up to 57.6 µM
Method in brief: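 ATP-based luminescent viability (ATPlite) after 48 h drug treatment at 37 °C, 5% CO2, across 57.5 uM–0.977 nM in 1:3 steps. Cells seeded at 1,000 per well 16 h beforehand; IC50 values computed, HEK 293T as selectivity control.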
Potency means the concentration at half of the fitted maximal effect.

| SMILES | Potency |
| --- | --- |
| CN1CCN(CCOc2cc(OC3CCOCC3)c3c(Nc4c(Cl)ccc5c4OCO5)ncnc3c2)CC1 | 19.3 µM (active) |
| Oc1cn2c(n1)Nc1ccc(Cl)c(Cl)c1C2 | inactive |
| COc1cc(-c2nn(C3CCC(N4CCN(C(C)=O)CC4)CC3)c3ncnc(N)c23)ccc1NC(=O)c1cc2ccccc2n1C (stereo not given) | 30.6 µM (active) |
| Fc1cc(-c2cccc3ncc(-c4cnn(C5CCNCC5)c4)nc23)cc(F)c1CN1CCOCC1 | 27.3 µM (active) |
| Cc1nc(Nc2n[nH]c3c2CN(C(=O)NC(CN(C)C)c2ccccc2)C3(C)C)c2sccc2n1 (stereo not given) | 0.0243 µM (active) |
| CC(=O)NCC(=O)N1C2CCC1c1cc(Nc3ncc(C(F)(F)F)c(NC4CCC4)n3)ccc12 (stereo not given) | 0.685 µM (active) |
| COc1ccc(OC)c(-c2nnc3ccc(-c4ccc(OC)c(O[C@@H]5CCOC5)c4)nn23)c1 | 5.44 µM (active) |
| O=C(c1ccc(/C=C/c2n[nH]c3ccccc23)cc1)N1CCNCC1 | 6.11 µM (active) |
| Nc1ccc(-c2ccc3ncc4ccc(=O)n(-c5cccc(C(F)(F)F)c5)c4c3c2)cn1 | 0.863 µM (active) |
| COc1ccccc1N1CCN(CC(O)COc2cccc3ccccc23)CC1 (stereo not given) | inactive |
| Cc1ccc(C(=O)Nc2ccc(Oc3cc4cnn(C)c4cc3-c3cn[nH]c3)c(F)c2)c(=O)n1-c1ccc(F)cc1 | 10.9 µM (active) |
| O=C1NC(=O)C(c2cnc3ccccn23)=C1c1cn2c3c(cccc13)CN(C(=O)N1CCOCC1)CC2 | 10.9 µM (active) |
| Cc1ccn(-c2ccc(-c3ncco3)cc2)c(=O)c1-c1ccc2nc(N)ncc2c1 | 27.3 µM (active) |
| Nc1cccc(-c2cc3c(Oc4cccc(O)c4)ncnc3[nH]2)c1 | 9.68 µM (active) |
| COc1cc2c(NC3CCN(C(C)C)CC3)nc(C3CCCCC3)nc2cc1OCCCN1CCCC1 | 17.2 µM (active) |
| Cc1cnc(Nc2ccc(CN3CCOCC3)cc2)nc1Nc1cccc(S(=O)(=O)NC(C)(C)C)c1 | 2.17 µM (active) |
| COc1cc(N2CCC(N(C)C)CC2)ccc1Nc1ncc(Cl)c(Nc2ccccc2P(C)(C)=O)n1 | 6.11 µM (active) |
| CCC(=O)N1CCN(c2ccc(-n3c(=O)ccc4cnc5ccc(-c6cnc7ccccc7c6)cc5c43)cc2C(F)(F)F)CC1 | 0.627 µM (active) |
| Cc1csc(NC(=O)c2sc3nc4c(c(C(F)(F)F)c3c2N)CCC4)n1 | 3.43 µM (active) |
| COc1cc2nccc(Oc3ccc(NC(=O)Nc4cc(C)on4)c(Cl)c3)c2cc1OC | 5.44 µM (active) |

| SMILES | Potency |
| --- | --- |
| COCCOc1ccc2c(c1)ncn2-c1ccc2cccc(N3CCC(N)CC3)c2n1 | 4.85 µM (active) |
| CC[C@]1(O)C[C@@H]2CN(CCc3c([nH]c4ccccc34)[C@@](C(=O)OC)(c3cc4c(cc3OC)N(C)[C@H]3[C@@](O)(C(=O)OC)[C@H](OC(C)=O)[C@]5(CC)C=CCN6CC[C@]43[C@@H]65)C2)C1 | 0.109 µM (active) |
| OCc1ccc(-c2ccc(-c3ccc(CO)s3)o2)s1 | inactive |
| CC(=O)OC12COC1CC(O)C1(C)C(=O)C(O)C3=C(C)C(OC(=O)C(O)C(NC(=O)OC(C)(C)C)c4ccccc4)CC(O)(C(OC(=O)c4ccccc4)C21)C3(C)C (stereo not given) | 0.0077 µM (active) |
| COc1ccc2c(c1)c(CC(=O)O)c(C)n2C(=O)c1ccc(Cl)cc1 | 27.3 µM (active) |
| COc1cc2nccc(Oc3ccc(NC(=O)C4(C(=O)Nc5ccc(F)cc5)CC4)cc3)c2cc1OC | 10.9 µM (active) |
| CN(C[C@@H]1COCCO1)S(=O)(=O)Nc1ccc2ccc3ncc(-c4cnn(C)c4)cc3c(=O)c2c1 | 17.2 µM (active) |
| Nc1nc(=S)c2[nH]cnc2[nH]1 | 6.85 µM (active) |
| CC1=C(/C=C/C(C)=C/C=C/C(C)=C/C(=O)Nc2ccc(O)cc2)C(C)(C)CCC1 | 4.85 µM (active) |
| CCCCc1oc2ccc(NS(C)(=O)=O)cc2c1C(=O)c1ccc(OCCCN(CCCC)CCCC)cc1 | 27.3 µM (active) |
| CN1CCN(c2ccc(OC(F)(F)F)c(Nc3ncc4c(n3)-c3c(c(C(N)=O)nn3CCO)CC4)c2)CC1 | 0.153 µM (active) |
| Cc1nc(N)nc(N)c1-c1ccc(Cl)c(Cl)c1 | 1.37 µM (active) |
| CCN(CC)CCCC(C)Nc1ccnc2cc(Cl)ccc12 (stereo not given) | inactive |
| CC(C)c1nn(-c2c(Cl)cccc2Cl)c2nc(Cc3ccc(OCCO)cc3)[nH]c(=O)c12 | 0.0968 µM (active) |
| COc1cccc2cc(-c3nc(C4CCC(C(=O)O)CC4)n4ncnc(N)c34)[nH]c12 (stereo not given) | 9.68 µM (active) |
| O=C(CCCCCCC(=O)Nc1ccccc1)NO | 1.37 µM (active) |
| C[C@]12CCC(=O)C=C1CC[C@@H]1[C@@H]2[C@@H](O)C[C@@]2(C)[C@H]1CC[C@]2(O)C(=O)CO | 21.7 µM (active) |
| CCCCN(CCCC)C(=O)CN1C[C@H](c2ccc3c(c2)OCO3)[C@@H](C(=O)O)[C@@H]1c1ccc(OC)cc1 | inactive |
| COc1cccc2c1C(=O)c1c(O)c3c(c(O)c1C2=O)C[C@@](O)(C(=O)CO)C[C@@H]3O[C@H]1C[C@H](N)[C@H](O)[C@H](C)O1 | 0.432 µM (active) |
| CC(C)Oc1ccc2c(=O)c(-c3ccccc3)coc2c1 | 17.2 µM (active) |
